Here are results for eleven sequences from PMC11006913.

Where a chain is given by its changes, count along the chain named.

Holding throughout (test): PBM; 200 nM protein, PBS
Conditions in all cases: dsDNA, one strand shown

Assay [1] concerns the target T1, VENTX (Homo sapiens, UniProt O95231 78-163, R121Q).
T1 sequence: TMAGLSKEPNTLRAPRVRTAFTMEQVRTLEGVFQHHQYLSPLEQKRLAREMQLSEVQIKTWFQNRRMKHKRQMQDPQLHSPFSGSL

The target in assay [2] is T2, VENTX (Homo sapiens, UniProt O95231 78-163).
T2 sequence: T1 sequence with Q44R

The target in assay [3] is T3, VENTX (Homo sapiens, UniProt O95231 78-163, Y115F).
T3 sequence: T1 sequence with Y38F, Q44R

For assay [4], the target named is MSX2 (Homo sapiens, UniProt P35548 130-214, R199I).
Chain of MSX2 (Homo sapiens, UniProt P35548 130-214, R199I) (P35548 130-214 R199I): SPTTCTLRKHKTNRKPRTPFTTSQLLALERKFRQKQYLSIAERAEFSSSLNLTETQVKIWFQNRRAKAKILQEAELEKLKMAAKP
Assay [5] has as its target MSX2 (Homo sapiens, UniProt P35548 130-214).
Assay [6] addresses MSX2 (Homo sapiens, UniProt P35548 130-214, F161Y).
The target of assay [7] is ALX3 (Homo sapiens, UniProt O95076 139-225, N203Q).
Chain of ALX3 (Homo sapiens, UniProt O95076 139-225, N203Q) (O95076 139-225 N203Q): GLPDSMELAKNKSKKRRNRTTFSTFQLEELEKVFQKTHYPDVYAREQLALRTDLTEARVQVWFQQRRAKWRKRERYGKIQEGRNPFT
Assay [8] addresses T4, NKX2-6 (Homo sapiens, UniProt A6NCS4 118-204).
T4 sequence: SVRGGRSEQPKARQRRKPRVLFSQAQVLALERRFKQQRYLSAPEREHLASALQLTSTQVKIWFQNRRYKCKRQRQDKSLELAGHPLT

Assay [9] concerns the target ALX3 (Homo sapiens, UniProt O95076 139-225).
For assay [10], the target named is ALX3 (Homo sapiens, UniProt O95076 139-225, L168Q).
Chain of ALX3 (Homo sapiens, UniProt O95076 139-225, L168Q) (O95076 139-225 L168Q): as the sequence (O95076 139-225 N203Q) above, with L30Q, Q65N counted along it
Assay [11] deals with T5, NKX2-6 (Homo sapiens, UniProt A6NCS4 118-204, F151L).
T5 sequence: T4 sequence with F34L

The target of assay [12] is ALX3 (Homo sapiens, UniProt O95076 139-225, L168V).
Chain of ALX3 (Homo sapiens, UniProt O95076 139-225, L168V) (O95076 139-225 L168V): as the sequence (O95076 139-225 N203Q) above, with L30V, Q65N counted along it
The target of assay [13] is ALX3 (Homo sapiens, UniProt O95076 139-225, N203S).
Chain of ALX3 (Homo sapiens, UniProt O95076 139-225, N203S) (O95076 139-225 N203S): as the sequence (O95076 139-225 N203Q) above, with Q65S counted along it
In assay [14] the target is HOXA2 (Homo sapiens, UniProt O43364 129-215, R185T).
Chain of HOXA2 (Homo sapiens, UniProt O43364 129-215, R185T) (O43364 129-215 R185T): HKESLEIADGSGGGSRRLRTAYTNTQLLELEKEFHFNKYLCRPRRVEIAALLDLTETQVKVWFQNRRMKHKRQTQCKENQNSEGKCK
For assay [15], the target named is HOXA2 (Homo sapiens, UniProt O43364 129-215, R185K).
Chain of HOXA2 (Homo sapiens, UniProt O43364 129-215, R185K) (O43364 129-215 R185K): as the sequence (O43364 129-215 R185T) above, with T57K counted along it
The target in assay [16] is HOXA2 (Homo sapiens, UniProt O43364 129-215, Y150S).
Chain of HOXA2 (Homo sapiens, UniProt O43364 129-215, Y150S) (O43364 129-215 Y150S): as the sequence (O43364 129-215 R185T) above, with Y22S, T57R counted along it
The target of assay [17] is HOXA2 (Homo sapiens, UniProt O43364 129-215).
Chain of HOXA2 (Homo sapiens, UniProt O43364 129-215) (O43364 129-215): as the sequence (O43364 129-215 R185T) above, with T57R counted along it
Assay [18] concerns the target HOXB6 (Homo sapiens, UniProt P17509 132-218, K202E).
Assay [19] concerns the target ALX1 (Homo sapiens, UniProt Q15699 118-204, L144V).
Assay [20] addresses ALX1 (Homo sapiens, UniProt Q15699 118-204, L144R).
Assay [21] addresses ALX1 (Homo sapiens, UniProt Q15699 118-204).
Assay [22] addresses HOXB6 (Homo sapiens, UniProt P17509 132-218).
Assay [23] addresses VAX1 (Homo sapiens, UniProt Q5SQQ9 86-172).
In assay [24] the target is VAX1 (Homo sapiens, UniProt Q5SQQ9 86-172, T142I).
Chain of VAX1 (Homo sapiens, UniProt Q5SQQ9 86-172, T142I) (Q5SQQ9 86-172 T142I): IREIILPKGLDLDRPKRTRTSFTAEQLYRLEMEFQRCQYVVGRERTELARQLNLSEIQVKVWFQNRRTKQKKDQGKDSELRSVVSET
Assay [25] deals with VAX1 (Homo sapiens, UniProt Q5SQQ9 86-172, K157R).
Chain of VAX1 (Homo sapiens, UniProt Q5SQQ9 86-172, K157R) (Q5SQQ9 86-172 K157R): as the sequence (Q5SQQ9 86-172 T142I) above, with I57T, K72R counted along it
The target in assay [26] is HOXD13 (Homo sapiens, UniProt P35453 263-343, T313R).
Chain of HOXD13 (Homo sapiens, UniProt P35453 263-343, T313R) (P35453 263-343 T313R): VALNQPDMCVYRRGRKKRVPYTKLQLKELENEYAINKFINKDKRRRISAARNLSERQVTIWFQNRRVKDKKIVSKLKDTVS
Assay [27] concerns the target HOXD13 (Homo sapiens, UniProt P35453 263-343).
For assay [28], the target named is HOXD13 (Homo sapiens, UniProt P35453 263-343, T313A).
Chain of HOXD13 (Homo sapiens, UniProt P35453 263-343, T313A) (P35453 263-343 T313A): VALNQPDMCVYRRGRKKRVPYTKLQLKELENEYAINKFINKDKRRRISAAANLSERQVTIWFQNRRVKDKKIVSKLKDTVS

Chain of ALX3 (Homo sapiens, UniProt O95076 139-225) (O95076 139-225): as the sequence (O95076 139-225 N203Q) above, with Q65N counted along it
Chain of HOXB6 (Homo sapiens, UniProt P17509 132-218) (P17509 132-218): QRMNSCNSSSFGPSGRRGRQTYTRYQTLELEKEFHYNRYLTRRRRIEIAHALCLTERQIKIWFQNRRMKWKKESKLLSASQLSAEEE
Chain of VAX1 (Homo sapiens, UniProt Q5SQQ9 86-172) (Q5SQQ9 86-172): as the sequence (Q5SQQ9 86-172 T142I) above, with I57T counted along it
Chain of HOXB6 (Homo sapiens, UniProt P17509 132-218, K202E) (P17509 132-218 K202E): as the sequence (P17509 132-218) above, with K71E counted along it
Chain of ALX1 (Homo sapiens, UniProt Q15699 118-204) (Q15699 118-204): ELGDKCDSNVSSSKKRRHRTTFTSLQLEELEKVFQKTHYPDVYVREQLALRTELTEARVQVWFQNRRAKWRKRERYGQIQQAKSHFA
Chain of HOXD13 (Homo sapiens, UniProt P35453 263-343) (P35453 263-343): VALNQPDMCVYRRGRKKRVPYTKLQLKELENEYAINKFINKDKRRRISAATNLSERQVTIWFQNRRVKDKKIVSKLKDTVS
Chain of MSX2 (Homo sapiens, UniProt P35548 130-214, F161Y) (P35548 130-214 F161Y): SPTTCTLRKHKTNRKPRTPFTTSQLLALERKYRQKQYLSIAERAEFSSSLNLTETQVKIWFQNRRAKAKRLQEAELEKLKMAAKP
Chain of ALX1 (Homo sapiens, UniProt Q15699 118-204, L144V) (Q15699 118-204 L144V): as the sequence (Q15699 118-204) above, with L27V counted along it
Chain of MSX2 (Homo sapiens, UniProt P35548 130-214) (P35548 130-214): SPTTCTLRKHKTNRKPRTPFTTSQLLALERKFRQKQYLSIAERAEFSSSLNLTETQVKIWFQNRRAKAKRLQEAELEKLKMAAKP
Chain of ALX1 (Homo sapiens, UniProt Q15699 118-204, L144R) (Q15699 118-204 L144R): as the sequence (Q15699 118-204) above, with L27R counted along it

Consider CCTGGCTC, for which the binding signal with VENTX [1] was 8.01 upbm affinity estimate (log intensity, higher = more binding, comparable within an allelic series); in the assay with VENTX [2], 8.1 upbm affinity estimate (log intensity, higher = more binding, comparable within an allelic series); with VENTX [3], 8.06 upbm affinity estimate (log intensity, higher = more binding, comparable within an allelic series); with MSX2 [4] it was 9.46 upbm affinity estimate (log intensity, higher = more binding, comparable within an allelic series); with MSX2 [5], 9.51 upbm affinity estimate (log intensity, higher = more binding, comparable within an allelic series); in the assay with MSX2 [6], 9.47 upbm affinity estimate (log intensity, higher = more binding, comparable within an allelic series).

Take CGAGCCGC: the binding signal in the assay with VENTX [1] is 8.16 upbm affinity estimate (log intensity, higher = more binding, comparable within an allelic series); with VENTX [2], 8.17 upbm affinity estimate (log intensity, higher = more binding, comparable within an allelic series); with VENTX [3] it was 8.15 upbm affinity estimate (log intensity, higher = more binding, comparable within an allelic series); with ALX3 [7], 7.74 upbm affinity estimate (log intensity, higher = more binding, comparable within an allelic series); in the assay with NKX2-6 [8] it was 9.49 upbm affinity estimate (log intensity, higher = more binding, comparable within an allelic series); with ALX3 [9] it was 7.82 upbm affinity estimate (log intensity, higher = more binding, comparable within an allelic series). For the same sequence, the binding signal with ALX3 [10] was 7.81 upbm affinity estimate (log intensity, higher = more binding, comparable within an allelic series); in the assay with NKX2-6 [11], 9.16 upbm affinity estimate (log intensity, higher = more binding, comparable within an allelic series); with ALX3 [12] it was 7.75 upbm affinity estimate (log intensity, higher = more binding, comparable within an allelic series); with ALX3 [13], 7.79 upbm affinity estimate (log intensity, higher = more binding, comparable within an allelic series).

As to GCTTATTA, the binding signal in the assay with VENTX [1] is 10.2 upbm affinity estimate (log intensity, higher = more binding, comparable within an allelic series); with VENTX [2], 10.8 upbm affinity estimate (log intensity, higher = more binding, comparable within an allelic series); in the assay with VENTX [3], 10.3 upbm affinity estimate (log intensity, higher = more binding, comparable within an allelic series); with HOXA2 [14] it was 10.9 upbm affinity estimate (log intensity, higher = more binding, comparable within an allelic series); in the assay with HOXA2 [15], 12.2 upbm affinity estimate (log intensity, higher = more binding, comparable within an allelic series); in the assay with HOXA2 [16], 10.7 upbm affinity estimate (log intensity, higher = more binding, comparable within an allelic series). For the same sequence, the binding signal in the assay with HOXA2 [17] was 10.7 upbm affinity estimate (log intensity, higher = more binding, comparable within an allelic series).

Regarding ACGTAATA, the binding signal with VENTX [1] is 10.2 upbm affinity estimate (log intensity, higher = more binding, comparable within an allelic series); with VENTX [2] it was 10.5 upbm affinity estimate (log intensity, higher = more binding, comparable within an allelic series); with VENTX [3], 10.1 upbm affinity estimate (log intensity, higher = more binding, comparable within an allelic series).

With GCCCCCCC, the binding signal is 8.24 upbm affinity estimate (log intensity, higher = more binding, comparable within an allelic series) with VENTX [1]; 8.18 upbm affinity estimate (log intensity, higher = more binding, comparable within an allelic series) with VENTX [2]; 8.34 upbm affinity estimate (log intensity, higher = more binding, comparable within an allelic series) in the assay with VENTX [3]; 7.05 upbm affinity estimate (log intensity, higher = more binding, comparable within an allelic series) in the assay with HOXA2 [14]; 9.94 upbm affinity estimate (log intensity, higher = more binding, comparable within an allelic series) with HOXA2 [15]; 10.3 upbm affinity estimate (log intensity, higher = more binding, comparable within an allelic series) with HOXA2 [16]. Moreover, the binding signal with HOXA2 [17] is 7.28 upbm affinity estimate (log intensity, higher = more binding, comparable within an allelic series).

Turning to GCCCAGGC, the binding signal is 7.88 upbm affinity estimate (log intensity, higher = more binding, comparable within an allelic series) with VENTX [1]; 7.61 upbm affinity estimate (log intensity, higher = more binding, comparable within an allelic series) with VENTX [2]; 7.8 upbm affinity estimate (log intensity, higher = more binding, comparable within an allelic series) with VENTX [3]; 8.91 upbm affinity estimate (log intensity, higher = more binding, comparable within an allelic series) with HOXB6 [18]; 6.96 upbm affinity estimate (log intensity, higher = more binding, comparable within an allelic series) in the assay with HOXA2 [14]; 6.2 upbm affinity estimate (log intensity, higher = more binding, comparable within an allelic series) with ALX1 [19]. In addition, the binding signal with ALX3 [7] was 7.68 upbm affinity estimate (log intensity, higher = more binding, comparable within an allelic series); in the assay with HOXA2 [15] it was 10 upbm affinity estimate (log intensity, higher = more binding, comparable within an allelic series); in the assay with ALX1 [20], 6.3 upbm affinity estimate (log intensity, higher = more binding, comparable within an allelic series); with ALX3 [9], 7.31 upbm affinity estimate (log intensity, higher = more binding, comparable within an allelic series); in the assay with ALX3 [10] it was 7.59 upbm affinity estimate (log intensity, higher = more binding, comparable within an allelic series); with ALX3 [12] it was 7.69 upbm affinity estimate (log intensity, higher = more binding, comparable within an allelic series). Also, the binding signal in the assay with HOXA2 [16] was 10.3 upbm affinity estimate (log intensity, higher = more binding, comparable within an allelic series); in the assay with ALX1 [21] it was 6.12 upbm affinity estimate (log intensity, higher = more binding, comparable within an allelic series); in the assay with ALX3 [13] it was 7.71 upbm affinity estimate (log intensity, higher = more binding, comparable within an allelic series); in the assay with HOXA2 [17], 7.01 upbm affinity estimate (log intensity, higher = more binding, comparable within an allelic series); with HOXB6 [22], 8.63 upbm affinity estimate (log intensity, higher = more binding, comparable within an allelic series).

GTTATTCA: the binding signal was 9.35 upbm affinity estimate (log intensity, higher = more binding, comparable within an allelic series) with VENTX [1]; 9.76 upbm affinity estimate (log intensity, higher = more binding, comparable within an allelic series) with VENTX [2]; 9.4 upbm affinity estimate (log intensity, higher = more binding, comparable within an allelic series) with VENTX [3].

For the sequence CGGGCGCA, the binding signal with VENTX [1] is 7.97 upbm affinity estimate (log intensity, higher = more binding, comparable within an allelic series); with VENTX [2] it was 7.92 upbm affinity estimate (log intensity, higher = more binding, comparable within an allelic series); with VENTX [3], 7.91 upbm affinity estimate (log intensity, higher = more binding, comparable within an allelic series); with VAX1 [23], 6.81 upbm affinity estimate (log intensity, higher = more binding, comparable within an allelic series); in the assay with VAX1 [24] it was 6.96 upbm affinity estimate (log intensity, higher = more binding, comparable within an allelic series); in the assay with VAX1 [25] it was 6.94 upbm affinity estimate (log intensity, higher = more binding, comparable within an allelic series).

With CGGCGTGC, the binding signal was 8.01 upbm affinity estimate (log intensity, higher = more binding, comparable within an allelic series) in the assay with VENTX [1]; 7.84 upbm affinity estimate (log intensity, higher = more binding, comparable within an allelic series) in the assay with VENTX [2]; 8.12 upbm affinity estimate (log intensity, higher = more binding, comparable within an allelic series) in the assay with VENTX [3]; 7.7 upbm affinity estimate (log intensity, higher = more binding, comparable within an allelic series) with ALX3 [7]; 7.74 upbm affinity estimate (log intensity, higher = more binding, comparable within an allelic series) with ALX3 [9]; 7.08 upbm affinity estimate (log intensity, higher = more binding, comparable within an allelic series) with VAX1 [23]. In addition, the binding signal was 7.73 upbm affinity estimate (log intensity, higher = more binding, comparable within an allelic series) in the assay with ALX3 [10]; 7.75 upbm affinity estimate (log intensity, higher = more binding, comparable within an allelic series) in the assay with ALX3 [12]; 7.28 upbm affinity estimate (log intensity, higher = more binding, comparable within an allelic series) with VAX1 [24]; 7.71 upbm affinity estimate (log intensity, higher = more binding, comparable within an allelic series) in the assay with ALX3 [13]; 7.16 upbm affinity estimate (log intensity, higher = more binding, comparable within an allelic series) in the assay with VAX1 [25].

Regarding AAATTACC, the binding signal in the assay with VENTX [1] was 11.1 upbm affinity estimate (log intensity, higher = more binding, comparable within an allelic series); with VENTX [2], 11.5 upbm affinity estimate (log intensity, higher = more binding, comparable within an allelic series); in the assay with VENTX [3], 11 upbm affinity estimate (log intensity, higher = more binding, comparable within an allelic series); in the assay with HOXB6 [18] it was 9.94 upbm affinity estimate (log intensity, higher = more binding, comparable within an allelic series); with HOXB6 [22], 11.6 upbm affinity estimate (log intensity, higher = more binding, comparable within an allelic series).

Consider CCGGGACC, for which the binding signal with VENTX [1] was 8.02 upbm affinity estimate (log intensity, higher = more binding, comparable within an allelic series); with VENTX [2], 8.2 upbm affinity estimate (log intensity, higher = more binding, comparable within an allelic series); with VENTX [3] it was 7.98 upbm affinity estimate (log intensity, higher = more binding, comparable within an allelic series); with HOXD13 [26] it was 9.46 upbm affinity estimate (log intensity, higher = more binding, comparable within an allelic series); with NKX2-6 [8], 9.14 upbm affinity estimate (log intensity, higher = more binding, comparable within an allelic series); with HOXD13 [27], 9.43 upbm affinity estimate (log intensity, higher = more binding, comparable within an allelic series). The binding signal with HOXD13 [28] is 9.37 upbm affinity estimate (log intensity, higher = more binding, comparable within an allelic series); in the assay with NKX2-6 [11], 9.26 upbm affinity estimate (log intensity, higher = more binding, comparable within an allelic series).
